From PubChem
KB-V1 MDR tox = kills drug-selected multidrug resistant KB-V1 cells | KB-V1 MDR cells viability, CellTiter-Glo, 72 h | Potency, µM (highest dose often 46.1 µM), actives largely listed as cytotoxic | 400,000 compounds, 3.4% hits | AID 1347076; note: nearly all actives have a fitted effect of over 60% in size
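Compound-treated KB-V1 multidrug-resistant cells, 72 h, 37 degrees C; viability by CellTiter-Glo. Fitted qHTS curves give the values.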
TDP1 cell CPT = DT40-hTDP1 cell growth loss with CPT | chicken DT40 Tdp1-/-;hTDP1 cells + 20 nM CPT, ATP luminescence, 48 h | Potency, µM (series often up to 46.2 µM), without a hit: at the top dose activity change, negative = growth inhibition, usual class: inhibitors | 420,000 compounds, 12% hits | AID 686979; note: nearly all actives have a fitted effect of over 55% in size
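Chicken DT40 Tdp1-/- cells stably complemented with human TDP1 were seeded at 400 cells/well in medium containing 20 nM camptothecin, exposed to pin-transferred compounds, and grown at 37 °C for at least 48 hr. Viability was read as ATP luminescence.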
HT1080 IDH1KD tx = HT-1080 IDH1 knockdown cell toxicity (counter line). HT-1080 IDH1 knockdown viability, ATP luminescence, 48 h. Potency, µM (titrated, usually from 46.1 µM), inactives show at the top dose activity, negative = toxicity, actives largely listed as cytotoxic. 360,000 compounds, 2% hits;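 note: 0% = DMSO wells and -100% = cell-free medium wells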
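Luminescent ATP read-out (CellTiter-Glo, 10 min at room temperature) after 48 h compound exposure at 37 °C gave viability of IDH1-knockdown HT-1080 cells. Activity was normalised to DMSO and cell-free wells, then fitted as concentration-response curves.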
DT40 TDP1 no CPT = qHTS for Inhibitors of human tyrosyl-DNA phosphodiesterase 1 (TDP1): qHTS in cells in absence of CPT | AID 686978, 2013 | DT40 Tdp1-/- hTDP1 cells, no CPT, ATP luminescence, 48 h | 420,000 compounds, 15% hits | Potency, µM (top dose mostly 46.2 µM), for inactives: at the top dose activity change, negative = growth inhibition, most hits filed as inhibitors; note: nearly all actives have a fitted effect of over 55% in size
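A cellular qHTS used chicken DT40 cells lacking endogenous Tdp1 but carrying stably transfected human TDP1. Compounds were applied without camptothecin, and cell growth kinetics were judged by ATP-dependent luminescence after ≥48 hr.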
KB-3-1 cytotox = kills parental KB-3-1 adenocarcinoma cells; 400,000 compounds, 1.4% hits; AID 1347075; Potency, µM (doses to about 46.1 µM), usual class: cytotoxic; KB-3-1 viability, CellTiter-Glo ATP luminescence, 72 h; note: nearly all actives have a fitted effect of over 60% in size
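KB-3-1 cells, DMEM (no phenol red) + 10% FBS; compound by pin transfer, 72 h, 37 °C. Readout: CellTiter-Glo luminescence after 10 min. Data normalized, curve-fitted.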
HT1080NT lethal = kills 2HG-producing HT-1080-NT fibrosarcoma cells. HT-1080-NT fibrosarcoma viability, CellTiter-Glo ATP luminescence, 48 h. Potency, µM (top dose mostly 46.1 µM), for inactives: at the highest dose activity, negative = less viability, hits mostly cytotoxic. 360,000 compounds, 1.6% hits. AID 686970;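 note: NT is the 2HG producing partner of a matched IDH1 knockdown line; 0% = DMSO-treated cells and -100% = media-only wells without cells; nearly all actives have a fitted effect of over 55% in size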
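Toxicity toward the 2HG-producing NT line was scored as %Activity, normalised to DMSO and no-cell wells, from CellTiter-Glo luminescence after 48 hours' treatment.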
Starred values were filed as active, the others as inactive; i = inactive; ? = inconclusive; / = no result shown; [ ] = another dose, or the depositor's remark. In the library only some 19% were active in any assay of this set; here they are far more common. Calls come from the whole dose curve; as a rule, active = well fitted curve in the direction sought with a large enough effect; inconclusive = small, poorly fitted or top-dose-only effect, or another doubt; inactive = no such curve, though single readings can be large; an effect the other way counts as inactive or inconclusive. Unless noted, % is set by controls: 0 for no effect and ±100 for the full control effect; potency is the fitted concentration of half-maximal effect.

SMILES | KB-V1 MDR tox | TDP1 cell CPT | HT1080 IDH1KD tx | DT40 TDP1 no CPT | KB-3-1 cytotox | HT1080NT lethal
FC(F)C(F)(F)Oc1cccc(Nc2nccn3c(-c4cc(C(F)(F)F)cc(C(F)(F)F)c4)cnc23)c1 | i | ? | 0% | ? | i | -2%
CN(C)c1ccc(C2CCc3ccccc3N2C(=O)c2ccccc2)cc1 (centres undefined) | ? | 11µM* | / | 7.9µM* | ? | /
O=c1c(-c2ccc(F)cc2)nc2cnc(N3CCOCC3)nc2n1C[C@H]1CCCO1 | / | -6% | / | -2% | / | /
COc1ccccc1S(=O)(=O)N(C)C[C@@H]1OCc2cn(nn2)CCCC(=O)N([C@@H](C)CO)C[C@H]1C | i | -19% | 3% | -5% | i | 4%
NC(=S)NNC(=O)c1cccc(Cl)c1 | i | 11% | 3% | ? | i | 9%
O=c1[nH]c(C2CCN(S(=O)(=O)c3ccccc3)CC2)nc2c1nnn2Cc1ccccc1 | i | 21µM* | -1% | ? | i | -5%
O=C(Nc1cccnc1)c1cccs1 | i | 0.33µM* | ? | 0.37µM* | i | -13%
COC(=O)CN1C(=O)C(C)(C)c2cc(S(=O)(=O)Nc3ccc(C(C)C)cc3)ccc21 | i | -2% | / | 4% | i | /
O=C(CSCCc1ccccn1)Nc1ccccn1 | i | -5% | -5% | -15% | ? | 3%
O=C(c1ccccc1)N1N=C(c2ccccc2O)CC1c1ccccc1 (centres undefined) | i | 21µM* | -16% | ? | i | -8%
C[C@H](NC(=O)c1ncn2c1C(=O)NC[C@H]2C)c1ccccc1 | i | 7% | 6% | -3% | i | 0%
CCN(Cc1ccncc1)Cc1nc(CC2CC2)no1 | i | -28% | 8% | ? | i | 2%
CCCCN(C=O)c1c(CC)nc2c(OCC3CCCCC3)cccn12 | i | 21µM* | -27% | 9.2µM* | ? | ?
O=C(O)c1cccc(-c2nnn(Cc3ccccc3)n2)c1 | i | -1% | 8% | 3% | i | 8%
N#Cc1cnn(-c2ccccc2)c1N | i | -14% | 3%[9.24 µM] | -6% | i | -14%
O=[N+]([O-])c1cccc(/C=N/Nc2nc(N3CCCCC3)nc(N3CCCCC3)n2)c1 | i | ? | 4% | ? | i | 10%
CCc1nnc(NC(=O)CCS(=O)(=O)Cc2ccccc2)s1 | i | 15µM* | -1% | ? | i | -3%
COc1ccc(C(=O)CCN2CCN(c3ccccc3OC)CC2)cc1 | i | 3.7µM* | 0% | 5.2µM* | i | ?
C/C(CC(C)(C)C1CCCCC1)=N\NC(N)=S | ? | 4.1µM* | ? | 3.3µM* | i | 5µM*
Cc1cccc(N2CCN(CC(O)COc3ccc(Cl)cc3)CC2)c1 (centres undefined) | i | ? | -1% | 13µM* | i | 2%
C[C@H]1CN([C@@H](C)CO)C(=O)c2cc(Br)cnc2O[C@H]1CN(C)C(=O)Cc1ccccn1 | i | 1% | 5% | -16% | i | 3%
CCCCC#Cc1nc(NC)c2ncn([C@@H]3O[C@@H](CO)[C@H](O)[C@H]3O)c2n1 | / | -10% | / | 1% | / | /
O=c1cc(-c2ccccc2)oc2ccc3ccccc3c12 | 21µM* | ? | -2% | ? | i | -16%
O=C(CC[C@H]1O[C@@H](n2cnc3c(NC(=O)c4ccccc4)ncnc32)[C@H](O)[C@@H]1O)NCCCN1CCOCC1 | i | -9% | 14% | -10% | i | 24%
CCOC(=O)C(=O)N(C)c1c(CC)nc2c(OCCC3CCCCC3)cccn12 | i | ? | -21% | 18µM* | i | -8%
SMILES | KB-V1 MDR tox | TDP1 cell CPT | HT1080 IDH1KD tx | DT40 TDP1 no CPT | KB-3-1 cytotox | HT1080NT lethal
O=C(CCNS(=O)(=O)c1ccc2c(c1)CCN2C(=O)C1CC1)Nc1ccc(Cl)cc1 | i | 10µM* | / | 12µM* | i | /
CC(=O)Nc1ccc(OCCC[n+]2ccccc2)cc1 | ? | -3% | 9% | 22% | i | 1%
Cc1nc2c(-c3ccccc3)c(C)nn2c(C)c1CCC(=O)NCc1ccc(Cl)cc1 | i | ? | / | ? | i | /
COc1cccc(NC(=O)CSc2ncc(S(=O)(=O)c3ccc(C)c(C)c3)c(=O)[nH]2)c1 | i | / | / | / | i | /
CCc1ccc(OCC(=O)OCC(=O)c2ccc3c(c2)NC(=O)CO3)cc1 | i | -8% | -17% | -23% | i | 2%
COc1ccc(Cn2cc(C(=O)c3ccccc3)c(=O)c3cc(OC)ccc32)cc1 | i | 3% | -14% | -10% | i | -11%
O=C(NNc1nc(-c2ccc(Br)cc2)cs1)c1ccco1 | i | 18µM* | ? | 16µM* | ? | -14%
Cc1oc(C(C)(C)C)cc1C(=O)N1CCN(c2ncccc2C(F)(F)F)CC1 | i | ? | -9% | 23µM* | i | -7%
O=C(Cc1ccccc1Cl)Nc1nc2ccccc2[nH]1 | i | -3% | ? | ? | i | -25%
COc1cc2oc3ccccc3c2cc1N(CC(=O)N1CCCCC1)S(=O)(=O)c1ccc(C)cc1 | i | ? | -14% | 23µM* | i | -19%
COc1ccccc1Cn1c(/C=C/c2ccccc2)nc2ccccc21 | 5.2µM* | ? | -21% | ? | 16µM* | -17%
Cc1ccc2nc(-c3ccccn3)cc(C(=O)NCCc3ccc(F)cc3)c2c1 | / | ? | 3% | 21µM* | / | -1%
CCN(C(=O)COC(=O)c1ccccc1NCCO)C1CCS(=O)(=O)C1 (centres undefined) | i | 17% | 1% | -7% | i | 5%
CNC(=O)c1ccc(Nc2nnc(-c3ccc(C)c(S(=O)(=O)N4CCCCC4)c3)c3ccccc23)cc1 | ? | 1% | / | -3% | i | /
Cc1ccc(S(=O)(=O)Nc2ccc(Nc3nccn4c(-c5ccccc5Oc5ccccc5)cnc34)cc2)cc1 | i | ? | 17% | ? | i | 27%
COc1cc(NC(=O)c2cccc(C)c2)c(OC)cc1NC(=O)CN1CCOCC1 | i | ? | -5% | 18µM* | i | 2%
CC1(c2ccc3ccccc3c2)NC(=O)N(CC(=O)N2CCN(S(=O)(=O)c3ccccc3F)CC2)C1=O (centres undefined) | / | ? | ? | 23µM* | / | -28%
COc1cc2c(cc1OC)C(=O)N1[C@H]3c4cc(Cl)ccc4OC[C@@H]3[C@H](c3ccccc3)[C@]1(C)C(=O)N2 | ? | 21µM* | ? | 18µM* | ? | -11%
